# Bioassay records (PubChem)
# Shown are actives, neighbours in structure and some others; about 4% of the full set was active somewhere.
# MazF activator: increases E. coli MazEF RNase cleavage of RNA | FAM/BHQ RNA-DNA oligo cleavage fluorescence, 5 h | activation, % at 20 µM | actives 0.32% (n = 350,000) | AID 504720; in the data active means activation above about 50%
# Target sequence (P0AE70 whole entry, looked up): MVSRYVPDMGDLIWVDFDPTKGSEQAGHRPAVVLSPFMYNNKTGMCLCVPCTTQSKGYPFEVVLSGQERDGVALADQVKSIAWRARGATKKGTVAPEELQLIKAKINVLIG
# Mtb betalactam: beta-lactam sensitization of Mtb H37Rv | M. tuberculosis H37Rv growth with meropenem, percent inhibition | actives 0.27% (n = 330,000) | inhibition, % at 25 µM;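 further: growth measured after seven days incubation then overnight dye step; 0% = bacteria only wells and 100% = bacteria with antibiotic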
# GDH-TPI counter-1: inhibits GDH-TPI coupling enzymes, artifact for Mtb FBA screen; GDH-TPI coupled enzyme counterscreen, NADH absorbance; inhibition, % at 4.8 µM; actives 1.2% (n = 360,000); in the data active means inhibition above about 30%;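 further: 0% = DMSO wells and 100% = wells lacking the enzyme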
# CCHFV vOTU inh: blocks the CCHF virus ovarian tumor domain protease. AID 651958. inhibition, % at 11.5 µM. actives 0.55% (n = 370,000). CCHFV vOTU protease, Pep-AMC fluorescence; in the data active means inhibition above about 30%; further: 0% = vehicle wells with enzyme and 100% = no enzyme wells
# Mtb FBA inh: inhibitors of M. tuberculosis fructose-bisphosphate aldolase | P9WQA3 | inhibition, % at 1 µM | actives 2.3% (n = 360,000) | purified M. tuberculosis FBA, fluorescence read-out; in the data active means inhibition above about 27%;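 further: 0% = vehicle and 100% = reference inhibitor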
# Target sequence (P9WQA3 whole entry, looked up): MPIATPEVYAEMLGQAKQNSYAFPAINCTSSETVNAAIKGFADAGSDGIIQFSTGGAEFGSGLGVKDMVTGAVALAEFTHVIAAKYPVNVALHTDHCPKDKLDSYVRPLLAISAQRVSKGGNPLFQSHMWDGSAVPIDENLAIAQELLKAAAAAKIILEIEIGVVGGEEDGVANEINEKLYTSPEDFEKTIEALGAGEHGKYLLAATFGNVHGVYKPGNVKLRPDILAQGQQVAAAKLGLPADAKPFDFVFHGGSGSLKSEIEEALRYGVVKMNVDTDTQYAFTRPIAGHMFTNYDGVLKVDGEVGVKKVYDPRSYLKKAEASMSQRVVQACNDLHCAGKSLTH
# Mtb FBA confirm: Mtb FBA inhibition, confirmed; shares compounds with Mtb FBA inh; purified M. tuberculosis FBA, fluorescence read-out; inhibition, % at 1 µM; actives 78% (n = 5,600); in the data active means inhibition above about 27%;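 further: 0% = vehicle wells and 100% = reference inhibitor wells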
# GDH-TPI counter-2: GDH-TPI inhibition counter-screen for FBA inhibitors | shares compounds with Mtb FBA inh | GDH-TPI coupled enzyme counterscreen, fluorescence | inhibition, % at 1 µM | actives 81% (n = 5,600); in the data active means inhibition above about 10%
# GDH-TPI dose: GDH-TPI dose response counter-screen for Mtb FBA | shares compounds with Mtb FBA inh | actives 79% (n = 170) | GDH-TPI coupled enzyme assay, fluorescence, artifact counterscreen | IC50, µM | AID 652145
# An asterisk follows results filed as active; ? = inconclusive; · = no result shown; + = active, no number. Unless noted, how the calls were made is not given here.
SMILES,MazF activator,Mtb betalactam,GDH-TPI counter-1,CCHFV vOTU inh,Mtb FBA inh,Mtb FBA confirm,GDH-TPI counter-2,others
O=C(N=C1N(Cc2ccccc2)C[C@]2(C=C3CCCCC3n3c(=O)n(-c4ccccc4)c(=O)n32)N1C(=O)OCc1ccccc1)c1ccccc1 (stereo not given in full),·,·,·,-1,·,·,·,
CCOC(=O)Cc1csc(/N=C/c2c(O)n(-c3ccccc3C(F)(F)F)c(=O)c3ccccc23)n1,-28,-8,18,-91,105*,86*,58*,
COc1cccc(-c2cc3nc(-c4ccccc4)cc(N4CCCC(O)C4)n3n2)c1 (stereo not given),6,98,9,-43,102*,199*,141*,
CC1CN(Cc2c(O)ccc3c(=O)c(-c4ccccc4Cl)coc23)CC(C)O1 (stereo not given),2,-2,25,-153,57*,105*,87*,
CN(C)c1ccc(-c2ccnc3c2CC(C)(C(=O)NCc2ccc(F)c(F)c2)O3)cc1 (stereo not given),·,·,25,-9,44*,103*,78*,
COCC(=O)N(C)[C@H]1C[C@H]2c3[nH]c4cccc(-c5cccc(F)c5)c4c3CCN2C(=O)[C@H]1[C@H](C)O,·,·,·,-15,·,·,·,
Cc1ccccc1CNC(=O)c1cccc2c1C(=O)N(Cc1cccnc1)C2,·,·,·,10,·,·,·,
COC(=O)c1oc2ccc(OC)cc2c1N,4,3,8,-14,29*,+,166*,
Cc1ccc(-n2nc(C)c(NC(=O)COC(=O)c3ccccc3NCCO)c2C)cc1,4,-18,16,-89,68*,80*,65*,
CCNC(=O)Nc1cc(OC)c(OC)cc1C(=O)O,-1,2,20,-8,45*,89*,78*,
Cc1ccc(F)cc1C(=O)N(Cc1ccccn1)CC1CCCO1 (stereo not given),·,·,·,-2,·,·,·,
CCN1CCN(Cc2c(O)ccc3c(=O)c(-c4ccc(OC)c(OC)c4)c(C)oc23)CC1,4,7,22,-44,41*,62*,51*,
CCOC(=O)c1c(C)nc(C)c(C(=O)OCC)c1-c1ccccc1,-7,14,-10,·,-4,·,·,
Cc1cccn2c(=O)c3cc(C(=O)NC4CCCC4)c(=N)n(C4CCCCC4)c3nc12,4,9,6,-30,67*,14,3,GDH-TPI dose=0.77*
O=c1n(-c2ccccc2)c(=O)n2n1CC(O)C2,-4,1,-1,2,0,·,·,
CC(C)CNc1cccc2c1S(=O)(=O)N(Cc1cn(Cc3ccc(C(F)(F)F)cc3)nn1)Cc1ccccc1O2,·,·,·,4,·,·,·,
N#Cc1ccc(-c2ccc(OCC(=O)Nc3cccnc3)cc2)cc1,4,99,1,-2,43*,116*,85*,
Cc1cc(OCC(=O)Nc2ccc(CN3CCOCC3)cc2)c2c(C)c(C)c(=O)oc2c1,1,0,3,5,71*,+,+,
S=C(NCc1ccc(Cl)cc1)NN1CCOCC1,2,7,1,0,-2,·,·,
O=C1c2ccccc2C(=O)c2c1ccc1c(=O)n(C3CCCCC3)[nH]c21,0,14,24,-7,0,·,·,
C=CCOc1ccc(/C=C\c2nc(O)c([N+](=O)[O-])c(=O)[nH]2)cc1OC,11,-2,15,·,-1,·,·,
COC(=O)CSc1nnc(-c2ccc(NS(=O)(=O)c3c(C(C)C)cc(C(C)C)cc3C(C)C)cc2)o1,·,·,·,24,·,·,·,
COC(=O)C1=C(C)N(Cc2ccccc2)C(=NCc2cccc(C(F)(F)F)c2)N[C@H]1c1cccc(C(F)(F)F)c1,-7,100,1,·,2,·,·,
COC(=O)COc1cc(C)cc2oc(=O)c(CC(=O)OC)c(C)c12,0,-6,9,-25,93*,84*,66*,
CCc1nc(N2CCN(C(C)=O)CC2)c(C#N)c2c1COC(C)(C)C2,1,-3,1,-26,36*,3,-1,
SMILES,MazF activator,Mtb betalactam,GDH-TPI counter-1,CCHFV vOTU inh,Mtb FBA inh,Mtb FBA confirm,GDH-TPI counter-2,others
O=P(c1ccccc1)(c1ccccc1)c1nc(-c2ccccc2)oc1N1CCOCC1,1,6,1,-13,2,·,·,
CCN1Cc2nnn(Cc3ccccc3)c2-c2cc(F)ccc2S1(=O)=O,·,·,·,-3,·,·,·,
Cc1nc(NC2CCCC2)c2nnn(Cc3ccccc3)c2n1,·,·,·,7,·,·,·,
COc1ccc(-c2c(-c3cc(OC)cc(OC)c3)n(C)c3ccc(-c4cnc(OC)nc4)cc23)cc1,0,3,13,27,8,·,·,
COc1cc2sc3cc(NCc4ccc5c(c4)OCO5)ccc3c(=O)c2cc1OC,-16,5,20,-23,18,·,·,
COc1ccc(Oc2ccccc2C=O)cc1,-1,2,9,3,-2,·,·,
COc1cccc(C(=O)N2CCC3(CC2)OCCO3)c1,-3,-9,-11,-8,0,·,·,
O=C1NC(=O)c2cc(NC(=O)C3CCCCC3)ccc21,-1,0,-6,-39,44*,132*,88*,
CCCc1cc(=O)oc2cc(C)cc(OC(C)C(=O)NCC(O)c3ccccc3)c12 (stereo not given),7,3,2,-2,76*,3,0,
COc1ccc(CC(NC(C)=O)C(=O)NC2CCN(c3nc(C)cc(C)c3C#N)CC2)cc1OC (stereo not given),0,2,-1,-29,31*,162*,121*,
O=C(Nc1ccc(F)cc1)Nc1nc2ncccn2c1-c1ccc(F)cc1,·,·,·,-25,·,·,·,
Nc1nc(N)c2cc([N+](=O)[O-])ccc2n1,12,·,11,2,-1,·,·,
CC(C)Sc1nnc(SCC(=O)N(C)C2CCS(=O)(=O)C2)s1 (stereo not given),5,-2,-7,-1,0,·,·,
O=C1CCCCc2sc(Br)c([N+](=O)[O-])c2N1,9,97,10,-4,-1,·,·,
COc1ccc2oc(=O)c(C(=O)NCc3cccnc3)cc2c1,7,7,4,-71,44*,-4,-5,
CCc1cc(=O)oc2c(C)c(OCC(=O)N3CCC[C@@H]3C(=O)O)ccc12,-2,-6,8,-7,58*,11,6,GDH-TPI dose=3*
COc1cccc(C(=O)NCCCN2CCN(CCCNC(=O)c3cccc(OC)c3)CC2)c1,6,9,0,1,0,·,·,
Cc1c(Br)c(=O)oc2c(C)c(O)ccc12,-2,39,14,-65,41*,196*,169*,
Cc1cc(C)cc(C(=O)OCCN(C)C2CN(Cc3cn(Cc4cccc(F)c4)nn3)S(=O)(=O)C2)c1 (stereo not given),·,·,·,1,·,·,·,
COc1cc(OC)c(Cl)cc1N,6,77,-2,1,45*,67*,51*,
CCOCCCn1cnc2c3cc(F)ccc3n(C)c2c1=O,2,2,9,-26,31*,163*,133*,
O=C(O)CCC(=O)NN1C(=O)c2ccccc2NC1c1ccco1 (stereo not given),3,-2,1,-49,32*,-4,-4,
CN(C)c1nc(OCc2ccccc2)c2ncc(=O)[nH]c2n1,-12,3,17,-8,31*,10,-4,GDH-TPI dose=4.9*
